The source of these data is PubChem BioAssay AID651898 (Broad Institute, 2012).

A short description of the assay: HepG2 hepatoma cell viability loss – plate reader, cherry-pick, two tests, cytotoxicity control, dose response (AID 651898). The note with it: max activity: at 12 µM, test 1 unless noted.

The structures appear in SMILES notation. This is one part of the list. Active and inactive are the calls of the source. How the calls were made is not given here.

As to `C=C(C)CSc1nc(N)c2c3c(sc2n1)CCC3`, the max activity was -7.76% [at 1.6 µM, test 1] (inactive).

Regarding `COc1cc(-c2n[nH]c(=S)n2Cc2ccccc2)cc(OC)c1OC`, the max activity is -15.9% (inactive).

For `Cn1c(=O)c2c(nc(OCc3cccnc3)n2Cc2ccccc2)n(C)c1=O`, the max activity is -11.3% [at 26 µM, test 1] (inactive).

Turning to `O=C(c1ccncc1)N1CC[C@@H]2[C@H]1c1cc(Br)ccc1N[C@@H]2CO`, the max activity was -16.4% [measured here: replicate test 2 max activity, at 0.8 µM, test 2] and the result was inactive.

As to `C=CCn1c(SCc2c(C(=O)OC)sc(N)c2C(=O)OC)nnc1-c1ccc(Cl)cc1`, the max activity is -11.6% [at 1.6 µM, test 1] (inactive).

On to `CN1c2ccc(-c3ccccc3)cc2[C@H]2[C@H](CCN2C(=O)Cc2ccccn2)[C@H]1CO`, for which the max activity was 20.8% [measured here: replicate test 2 max activity, at 23.5 µM, test 2] and the compound was classed as inactive.

For `CC(=O)O[C@]1(C(C)=O)CC[C@H]2[C@@H]3C=C(C)C4=CC(=O)CC[C@]4(C)[C@H]3CC[C@@]21C`, the max activity was 5.11% [at 1.6 µM, test 1] (inactive).

As to `O=c1[nH]c(N2CCN(Cc3ccc4c(c3)OCO4)CC2)nc2c1CCCC2`, the max activity is -9.65% [at 0.38 µM, test 1] (inactive).

Consider `O=C(CSc1n[nH]c(-c2cccnc2)n1)Nc1ccnc2ccccc12`, for which the max activity was 8.04% (inactive).

`CCCOc1ccc2c3c(c(=O)oc2c1OCCC)CCC3`: the max activity is 27.7% [at 26 µM, test 1] (inactive).

As for `CC1(C)CC(=O)C=C(c2ccc3ncccc3c2)C1`, the max activity is -17% (inactive).

For the compound `CCC(CO)Oc1cc(NC(=O)c2cccc(F)c2)c2ncn(C(C)C)c2c1` (stereo not given), the max activity is 10.6% [measured here: replicate test 2 max activity, at 0.195 µM, test 2] and the compound was called inactive.

For the compound `Cc1ccc(Cc2c(C)nc3nc(SCC(=O)NCCN4CCOCC4)nn3c2C)cc1`, the max activity was -6.95% [at 0.38 µM, test 1] (inactive).

As to `Cc1nc(=O)c(-c2ccccc2)c(C)n1-c1ccc(Br)cc1`, the max activity is 19% (inactive).

For `CC(=O)CSc1nnc(CSc2ncccn2)n1C1CCCCC1`, the max activity is 18.7% [at 1.6 µM, test 1] (inactive).

For `Cc1c2cnn(CC(=O)NCc3ccccn3)c(=O)c2c(C)n1Cc1ccc(Cl)cc1`, the max activity is 24.2% [at 26 µM, test 1] (inactive).

Take `COCCNC(=O)C[C@H]1CC[C@@H]2[C@H](COc3ccc(NC(=O)Nc4cccc(F)c4)cc3C(=O)N2C)O1`: the max activity is 9.85% [measured here: replicate test 2 max activity, at 3 µM, test 2] and the compound was called inactive.

Turning to `Cc1c(OC(C)C(=O)NCC2CCC(C(=O)O)CC2)ccc2c1oc(=O)c1ccccc12` (stereo not given), the max activity is 38.2% (inactive).

`CS(=O)(=O)N1[C@H](C(=O)NCc2ccncc2)[C@@H](CO)[C@@H]2Cn3c(ccc(C4=CCCCC4)c3=O)[C@@H]21`: the max activity is -13.1% [measured here: replicate test 2 max activity, at 3 µM, test 2] and the compound was classed as inactive.

On to `Cc1nc2nc(SCC(=O)NCc3ccco3)nn2c(C)c1Cc1ccccc1`, for which the max activity was 6.48% [at 0.195 µM, test 1] (inactive).
